This note sets out measurements from PubChem BioAssay (Tox21).

Structures are written as SMILES. Results filed as inconclusive are left out. Unmarked numbers belong to inactive results. Activity calls are given as the source filed them. Calls come from the whole dose curve; as a rule, active = well fitted cell-killing curve with a large enough effect in the repeat runs; inconclusive = weak or mixed curves, or effect the other way; inactive = no such curve, though single readings can be large or run the other way.
% is set by controls: 0 for no effect and ±100 for the full control effect.

The test is described as follows: qHTS assay to identify small molecule antagonists of the progesterone receptor (PR) signaling pathway - cell viability counter screen (AID 1346798). Note: nearly all actives have a fitted effect of over 50% in size. The settings on record: PR-UAS-bla HEK293T viability, CellTiter-Glo luminescence, 16 h; series mostly up to 92.4 µM. The source says: National Center for Advancing Translational Sciences [NCATS]
NIH Chemical Genomics Center [NCGC]
U.S. Environmental Protection Agency [EPA]
National Institutes of Environmental Health Sciences [NIEHS]
National Toxicology Program [NTP]
U.S. Food and Drug Administration [FDA]
Progesterone receptor (PR), a nuclear hormone receptor, plays an important role in development, metabolic homeostasis and reproduction. It is activated by the steroid hormone progesterone. Endocrine disrupting chemicals (EDCs) and their interactions with steroid hormone receptors like PR causes disruption of normal endocrine function. To identify the compounds that inhibit PR signaling, a PR-UAS-bla GripTite cell line i.e. PR-UAS-bla HEK293T (Invitrogen, Carlsbad, CA, USA) containing a beta-lactamase reporter gene under the control of an UAS response element was used to screen Tox21 10K compound library. The cytotoxicity of the Tox21 compound library against the PR-bla cell line was tested in parallel by measuring the cell viability using CellTiter-Glo assay in the same wells.
Tox21 Assay Protocol Summary:
PR-UAS-bla HEK293T cells were dispensed at 3,000 cells/4 uL of assay medium containing 2% charcoal stripped FBS per well into black wall/clear-bottom 1536-well plates using a Multidrop Combi (ThermoFisher Scientific, Waltham, MA) dispenser. After the assay plates were incubated at a 37C and 5% CO2 for 4 hr, 23 nL of compounds dissolved in DMSO, positive controls or DMSO only was transferred to the assay plate by a Pintool station (Kalypsys, San Diego, CA), followed by addition of 1 uL of R5020 in assay medium using a Flying Reagent Dispenser (FRD, Aurora Discovery, San Diego, CA). The plates were incubated at 37C and 5% CO2 for 16 hr. Then 1 uL of LiveBLAzer B/G FRET substrate was added using a Flying Reagent Dispenser, the plates were incubated at room temperature for 2 hours, and fluorescence intensity was measured by an Envision plate reader (PerkinElmer, Shelton, CT). For cell viability readout that measures cytotoxicity, 4 uL/well of CellTiter-Glo reagent was added into the assay plates using a FRD. After 30 min incubation at room temperature, the luminescence intensity in the plates was measured using a ViewLux (PerkinElmer) plate reader.
A general note: Quantitative high-throughput screening tests each substance at several concentrations.
Consider `CCCCC1CCC(O)CC1` (stereo not given), for which the outcome was inactive.

With `OC1OCCOC1O` (stereo not given), the result was inactive.

As for `Cc1cc(C)c(C(=O)O)c(C)c1`, the compound was called inactive.

As to `COC(=O)CCCCC(=O)O`, the compound was called inactive.

`CO/N=C(/C(=O)N[C@@H]1C(=O)N2C(C(=O)[O-])=C(C[n+]3ccn4ncccc43)CS[C@H]12)c1nsc(N)n1`: the outcome was inactive.

Regarding `CCC(=O)Oc1ccc2c(c1)CC[C@@H]1[C@@H]2CC[C@@]2(C)[C@H]1C[C@@H](OC(=O)CC)[C@@H]2OC(=O)CC`, the result was inactive.

Take `CC1CC(=O)CC(C)(C)C1` (stereo not given): the outcome was inactive.

As to `COC(=O)c1ccccc1C(=O)O`, the call was inactive.

With `CC/C(C)=N\O[Si](C)(O/N=C(\C)CC)O/N=C(\C)CC`, the outcome was inactive.

For `c1ccc(B(c2ccccc2)c2ccccc2)cc1`, the outcome was inactive.

For `OC1(c2ccc(Cl)cc2)CCNCC1`, the call was inactive.

Take `O=C(O)[C@H](O)c1ccccc1`: the call was inactive.

Consider `CCCCCCCCCCCCCCCCCC#N`, for which the compound was called inactive.

In the case of `Cc1c(C(=O)c2c[nH]n(C)c2=O)ccc(S(C)(=O)=O)c1C1=NOCC1`, the compound was classed as inactive.

Regarding `c1ccc2c(CC3=NCCN3)cccc2c1`, the compound was classed as inactive.

Turning to `CCCCCC/C=C/C(=O)OC`, the result was inactive.

For `CCn1cc(C(=O)O)c(=O)c2cnc(N3CCCC3)nc21`, the activity change, negative = cytotoxicity is 1.24% [at 8.39 µM].

In the case of `O=C1CCCCO1`, the compound was called inactive.

Regarding `CCCc1ccc(O)cc1`, the compound was called inactive.

Take `OC[C@@H](O)C(O)[C@@H](O)CO` (stereo not given in full): the compound was classed as inactive.

On to `CCCCOCCOC(=O)COc1ccc(Cl)cc1Cl`, for which the result was inactive.

Consider `CCCCCCCCCCOC(C)=O`, for which the outcome was inactive.

Take `CCC(=O)CC`: the call was inactive.

With `CN(C)CCCO[C@@H]1[C@H]2OC(C)(C)O[C@H]2O[C@@H]1C(O)CO` (stereo not given in full), the compound was called inactive.

As for `O=C(CN1CCNCC1)NC1CCCCC1`, the call was inactive.

For `CCC(C)C(=O)OCCc1ccccc1` (stereo not given), the compound was called inactive.

Consider `CCO`, for which the outcome was inactive.

As to `CC(=O)C1C(=O)C=C(C)OC1=O` (stereo not given), the compound was called inactive.

Turning to `CC(=O)CC(=O)OC(C)(C)C`, the result was inactive.

Turning to `O=C(CCCl)NCCc1ccccc1`, the compound was called inactive.

Turning to `CO[C@@]1(NC(=O)Cc2cccs2)C(=O)N2C(C(=O)O)=C(COC(N)=O)CS[C@@H]21`, the result was inactive.

For the compound `CC(C)[C@H]1CC[C@H](C)C[C@@H]1O`, the result was inactive.

On to `CC(C)(C)NC[C@H](O)COc1cccc2c1CCCC2=O`, for which the result was inactive.

Take `C[C@@H](O)C(=O)O`: the outcome was inactive.

For the compound `N[C@@H](Cc1ccc(O)cc1)C(=O)O`, the activity change, negative = cytotoxicity was -4.23% [at 8.39 µM].

As for `OCC1(CO)COCOC1`, the outcome was inactive.

As to `CCO[Si](CC)(OCC)OCC`, the result was inactive.

For the compound `NCC1(Cc2noc(=O)[nH]2)CCCCC1`, the call was inactive.

On to `CN(C)CC/C=C1/c2ccccc2COc2ccc(CC(=O)O)cc21`, for which the result was inactive.

For the compound `CN(C)CCN(C)CCO`, the compound was called inactive.
